Values without a mark were called inactive. Active and inactive are the calls of the source. No rule for the calls is given here.
What follows are molecules tested against Estrogen receptor (Homo sapiens) (UniProt P03372) (assay: ERalpha ligand binders by competition, primary screen, cell-based, Cos7 ERalpha-GFP, flow cytometry (AID 1211;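 also: 0% = DMSO vehicle wells and 100% = no E2-Alexa633 signal left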)). Details: fluorescent ligand competition, at 10 µM, active compounds read high.
Chain of Estrogen receptor (Homo sapiens) (P03372 whole entry, looked up): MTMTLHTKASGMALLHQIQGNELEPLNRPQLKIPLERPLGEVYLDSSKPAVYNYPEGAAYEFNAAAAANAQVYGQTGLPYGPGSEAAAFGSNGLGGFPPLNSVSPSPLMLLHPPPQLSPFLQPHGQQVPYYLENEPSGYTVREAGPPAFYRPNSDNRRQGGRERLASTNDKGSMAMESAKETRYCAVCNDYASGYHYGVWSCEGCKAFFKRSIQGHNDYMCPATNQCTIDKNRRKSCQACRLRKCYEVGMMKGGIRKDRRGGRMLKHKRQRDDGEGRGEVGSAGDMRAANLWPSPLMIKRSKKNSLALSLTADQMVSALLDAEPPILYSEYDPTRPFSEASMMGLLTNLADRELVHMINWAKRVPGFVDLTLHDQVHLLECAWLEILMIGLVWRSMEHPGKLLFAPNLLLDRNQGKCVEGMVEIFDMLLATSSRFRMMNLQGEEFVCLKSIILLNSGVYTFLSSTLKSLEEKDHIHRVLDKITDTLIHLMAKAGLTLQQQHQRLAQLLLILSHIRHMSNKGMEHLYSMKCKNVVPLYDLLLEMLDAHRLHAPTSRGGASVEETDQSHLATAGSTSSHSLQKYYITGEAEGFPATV

Structure (SMILES) | inhibition of ligand binding
COc1cc2c(cc1OC)C(Cc1ccc(O)cc1)N(C)CC2 (stereo not drawn) | 0%
Cc1ccccc1Nc1nnc(SCC(=O)NC(=O)NCc2ccco2)s1 | 63%
O=C(NC1CCN(C(=O)N2c3ccccc3Sc3ccccc32)CC1)c1ccccc1Cl | 36%
CCc1ccc2nc(NC(=O)c3ccc4c(=O)[nH]c(CN5CCOCC5)nc4c3)sc2c1 | 32%
CCOC(=O)C1CCCN(C(=O)c2ccc(CS(=O)(=O)c3ccc(C)cc3)o2)C1 (stereo not drawn) | 30%
Oc1c(Cl)cc(Cl)cc1Sc1cc(Cl)cc(Cl)c1O | 37%
CN(c1ccccc1C(=O)O)S(=O)(=O)c1ccc2c3c(cccc13)C(=O)N2 | 40%
CCn1c(SCC(=O)Nc2cccc(F)c2)nnc1-c1cc2cc(Br)ccc2o1 | 26%
Cc1ccc2c(c1)c(=O)c1c3n2CCN(C(=O)CCl)C3CC1 (stereo not drawn) | 21%
O=C(O)C1CSC(c2coc3ccccc3c2=O)N1 (stereo not drawn) | 6%
Cc1cccc2cc(C(c3nnnn3C(C)(C)C)N(Cc3ccco3)CC3CCCO3)c(=O)[nH]c12 (stereo not drawn) | 31%
COc1ccc(C2Nc3ccccc3C(=O)N2c2ccccc2)cc1COc1ccccn1 (stereo not drawn) | 17%
O=C1c2ccccc2C(=O)N1CCCc1nc2ccccc2c(=O)n1CCCn1ccnc1 | 36%
COc1ccccc1N1CCN(C(=O)c2cc3c(s2)CCC3)CC1 | 41%
COc1cc(-c2nc3ccccn3c2/N=C/c2ccccc2)ccc1O | 53%
Nc1ccc2nc(-c3ccc(Cl)cc3)[nH]c2c1 | 41%
COc1cc(CCC(=O)OCC(=O)Nc2ncc(Cl)cc2Cl)cc(OC)c1OC | 3%
CCOC(=O)CSc1nn(C)c(=S)s1 | 52%
Brc1cc2c(cc1C1Nc3ccccc3C3C=CCC31)OCO2 (stereo not drawn) | 0%

Structure (SMILES) | inhibition of ligand binding
O=C(Nc1ccc(O)cc1C(=O)O)c1ccc2c(c1)C(=O)N(Cc1ccco1)C2=O | 33% (active)
COc1ccc2c(c1)[nH]c1c(=O)n(N)cnc12 | 55%
c1coc(-c2nnc3sc(Cc4cccs4)nn23)c1 | 24%
O=c1cc(O)c2sc(Nc3ccc(F)cc3)nc2[nH]1 | 9%
Cc1ccc(Cc2cncc(O)c2)cc1S(=O)(=O)O | 36%
COc1ccccc1/C=c1\sc2nc(-c3ccco3)nn2c1=O | 40%
Cc1cc(-c2ccccc2)nc2cc(C(N)=O)nn12 | 42%
CCn1c(SCC(=O)c2ccc(O)c(O)c2)nnc1-c1ccccc1OC | 54%
CCc1ccc(Nc2nc(N)nc(CSc3nnnn3-c3ccccc3)n2)cc1 | 49%
O=C(COC(=O)CCC(=O)c1cccs1)NCc1ccco1 | 42% (active)
Oc1ccc(/C=C/c2nc(-c3ccccc3O)n(-c3ccccc3)n2)cc1 | 11%
COc1ccc(-c2cn3c(C)c(C(=O)Nc4ccncc4)sc3n2)cc1 | 28%
Cc1c(C(=O)OCc2ccccc2)[nH]c2c1C(=O)CC(c1ccco1)C2 (stereo not drawn) | 37%
O=c1[nH]cnc2c1sc1nc3c(c(-c4ccc(Cl)cc4)c12)CCC3 | 41%
O=C(NCc1ccco1)c1cc2ccc(O)cc2oc1=O | 5%
COc1cccc(-c2nnc(NC(=O)Cc3cccs3)s2)c1 | 52%
Nc1ccc2nc(CN3CCOCC3)[nH]c2c1 | 42%
CC(=O)c1sc2nc(SCC(=O)N3CCCCC3)[nH]c(=O)c2c1C | 33%
CC(C)(C)c1nnc2sc(SC/C(O)=C(\C#N)c3nc4ccccc4[nH]3)nn2c1=O | 20%
